From PubChem BioAssay
Platelet DG rel: inhibitors of platelet dense granule secretion, primary screen, cell-based, MLPCN, human platelets. human platelet-rich plasma, SFLLRN dense granule ATP release, luminescence. inhibition, %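 (compounds screened at 7.5 µM in platelet-rich plasma)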. actives 0.22% (n = 300,000). AID 1663, 2009;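 active = mean replicate score, as percent of positive control, at or above 50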
Rce1 inh: yeast Rce1p protease inhibitors, primary screen, biochemical, fluorescence, cell-free homogeneous. yeast membranes, quenched prenylated peptide cleavage fluorescence. actives 0.27% (n = 290,000). AID 2563, 2010. calls only. CAAX prenyl protease 2 (Saccharomyces cerevisiae (strain ATCC 204508 / S288c)), Q03530;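 active = fall in fluorescence gain of 50% or more versus controls, with final raw signal at or below 3038400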;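 note: plate controls were neutral control wells for no effect and wells lacking membranes for full effect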
Target sequence (Q03530 whole entry, looked up): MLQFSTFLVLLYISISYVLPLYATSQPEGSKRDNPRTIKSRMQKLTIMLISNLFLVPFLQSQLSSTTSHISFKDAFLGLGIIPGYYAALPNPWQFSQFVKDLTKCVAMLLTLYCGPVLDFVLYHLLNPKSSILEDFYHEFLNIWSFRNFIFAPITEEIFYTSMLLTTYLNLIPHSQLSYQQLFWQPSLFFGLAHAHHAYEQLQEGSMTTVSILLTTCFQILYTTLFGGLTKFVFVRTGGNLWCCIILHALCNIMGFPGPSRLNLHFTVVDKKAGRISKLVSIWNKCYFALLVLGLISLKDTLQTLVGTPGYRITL
Granule exo inh: LAMP-1 surface exposure blockers, TALL-104 cells – cell-based, flow cytometry, MLPCN library, primary screen; AID 651702, 2012; actives 0.66% (n = 360,000); inhibition, % at 10 µM; TALL-104 LAMP-1 surface exposure; cells stimulated with thapsigargin and PMA;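 active = inhibition above about 55%, limit read from the data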
M18AAP inhibitor: PfM18AAP inhibitors, malaria aminopeptidase, primary screen, biochemical, QFRET, recombinant enzyme; M18 aspartyl aminopeptidase (Plasmodium falciparum 3D7); inhibition, % at 7.35 µM; actives 1.2% (n = 290,000); H-Glu-NHMec fluorogenic cleavage;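 active = inhibition above the campaign mean inhibition over all tested compounds plus 3 SD, cut at about 28% in these data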;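 note: 0% = plate median of test compound wells and 100% = 2 mM ZnCl2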
ABHD5-PLIN5 inh: ABHD5-PLIN5 interaction inhibitors, primary screen, cell lysate, split luciferase complementation, luminescence | Perilipin-5 (Homo sapiens) + 1-acylglycerol-3-phosphate O-acyltransferase ABHD5 (Homo … | Split G. princeps luciferase complementation, 4 h | inhibition, % at 4 µM | actives 0.78% (n = 360,000) | AID 602281, 2012;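 active = inhibition above the mean inhibition across every tested compound plus 3 SD, cut at about 22% in these data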;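 note: 0% = DMSO only wells and the 100% control is not disclosed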
ABHD5 PLIN5 conf: ABHD5-PLIN5 interaction inhibitors, confirmation, biochemical, luminescence; actives 67% (n = 2,200); AID 651612, 2012; inhibition, % at 4 µM; shares compounds with ABHD5-PLIN5 inh; in the data active = inhibition above about 23%;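 note: 0% = DMSO vehicle wells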
HNF4 counter: HNF4 dimerization inhibitors, counter-screen for ABHD5-PLIN5 interaction inhibitor project, biochemical, split-luciferase complementation, luminescence; AID 651674, 2012; inhibition, % at 4 µM; actives 77% (n = 2,200); shares compounds with ABHD5-PLIN5 inh;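 active = mean inhibition across replicate wells exceeding the computed hit threshold, cut at about 13% in these data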;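 note: light from luciferase halves that rejoin when HNF4 fusion proteins dimerize; 0% = DMSO only wells and the 100% control is not given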
Exocytosis CP01: inhibitors of lytic granule exocytosis, confirmation, TALL-104 cells, flow cytometry, Cherry Pick01. LAMP-1 externalization; stimulated with PMA plus thapsigargin. actives 11% (n = 1,500). inhibition, % at 10 µM. shares compounds with Granule exo inh; in the data active = inhibition above about 60%;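 note: 0% = stimulated vehicle wells and 100% = unstimulated wells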
Active calls of the source: *; i = inactive; / = no result given. In the library only some 2.6% were active in any assay of this set; here they are far more common.

SMILES	Platelet DG rel	Rce1 inh	Granule exo inh	M18AAP inhibitor	ABHD5-PLIN5 inh	ABHD5 PLIN5 conf	HNF4 counter	others
CNc1cc(Cl)c2nonc2c1[N+](=O)[O-]	6	i	16	-35	32*	36*	80*
CCOC(=O)[C@]12Cc3cc(Cl)ccc3[C@H]1N(C1CCCCC1)C(=O)c1cc(OC)ccc12	/	/	100*	/	61*	39*	58*	Exocytosis CP01=92*
C=CCN1C(=O)NC(=O)/C(=C/C=C/c2ccccc2)C1=O	-2	i	0	-4	3	/	/
COc1ccc2c(c1)C13CCN4CC5=CCOC6CC(=O)N2C1C6C5CC43 (stereo not drawn)	/	/	-2	/	3	/	/
O=C(O)Cn1cc(C=C2C(=O)NC(=O)NC2=O)c2ccccc21	2	i	27	27	32*	12	12
CN(C)c1ccc(/C=C/[N+](=O)[O-])cc1	2	i	-11	31*	71*	85*	82*
CCCCn1nc(C)c(C(=O)O)c1Cl	5	i	2	4	1	/	/
C/C(=C\c1ccc(N(C)C)cc1)[N+](=O)[O-]	-5	i	1	12	65*	99*	98*
O=C(C1CCC(=O)N1C1CCCC1)N1CCC2(CC1)OCCO2 (stereo not drawn)	0	i	2	1	0	/	/
C[C@]12CCC(=O)C(O)=C1CC[C@@H]1[C@@H]2CC[C@]2(C)C(=O)CC[C@@H]12	-4	i	3	-8	-11	/	/
Cc1cc(/C=C2\C(=O)NC(=O)N(Cc3ccco3)C2=O)c(C)n1-c1ccc(C(=O)O)cc1	4	i	6	24	-2	/	/
COc1cc(/C=C/[N+](=O)[O-])ccc1OC(=O)c1cccnc1	-2	i	-6	21	27*	83*	101*
CCOC(=O)c1c(/N=C/c2c(O)n(-c3ccc(F)cc3)c(=S)[nH]c2=O)sc2c1CCCC2	-4	i	-1	9	-7	/	/
Cc1cc(/C=C2\C(=O)NC(=O)N(Cc3ccccc3Cl)C2=O)c(C)n1-c1ccc(C(=O)O)cc1	-1	i	11	16	-11	/	/
O=C1NC(=O)N(c2ccccc2F)C(=O)/C1=C/c1ccc(Oc2ccc([N+](=O)[O-])cn2)cc1	4	i	-6	1	24*	69*	47*
Cn1c(O)c(/C=C2/C=CC=N2)c(=O)[nH]c1=O	0	i	-6	-3	-3	/	/
CCOC(=O)C1(CCOc2ccccc2)CCN(Cc2ccccc2OC)CC1	2	i	34	-6	6	/	/
CN(C)c1ccc(C(=O)c2ccc(N(C)C)cc2)cc1	5	i	2	9	3	/	/
Cc1ccc2c(c1)N(CCC(=O)N1CCC3(CC1)OCCO3)C(=O)CO2	12	i	2	-6	3	/	/
O=C1NC(=O)N(c2ccc3c(c2)OCO3)C(=O)/C1=C/c1cccs1	11	i	22	16	29*	82*	87*
CC(=O)OCC(=O)[C@H]1CC[C@H]2[C@@H]3CC[C@H]4C[C@H](O)CC[C@]4(C)[C@H]3C(=O)C[C@]12C	/	/	6	/	7	/	/
CCOC(=O)[C@]12Cc3ccc(C)cc3[C@H]1N(C1CCCCC1)C(=O)c1cc(OC)ccc12	/	/	84*	/	43*	41*	46*	Exocytosis CP01=23
CCCN1CCc2cccc3c2[C@H]1Cc1ccc(O)c(O)c1-3	1	i	101*	/	2	/	/	Exocytosis CP01=27
O=C(CCN1CCOCC1)Nc1ccc(Br)cc1C(=O)c1ccccc1	-8	i	-1	13	-3	/	/
CCOC(=O)[C@]12Cc3ccccc3[C@H]1N(C(C)C)C(=O)c1ccccc12	/	/	-13	/	5	/	/
SMILES	Platelet DG rel	Rce1 inh	Granule exo inh	M18AAP inhibitor	ABHD5-PLIN5 inh	ABHD5 PLIN5 conf	HNF4 counter	others
COC(=O)C1=C(c2ccccc2)C[C@@H]2CC[C@H]1N2C(=O)NC(C)C	-4	i	-10	/	-6	/	/
CC1=C2C(=O)C3C(CC=C4CC(O)CCC43C)C2CCC12OC1CC(C)CNC1C2C (stereo not drawn)	-5	i	17	2	-2	/	/
Nc1c(C(=O)NCC2CCCO2)c2nc3ccccc3nc2n1Cc1ccco1 (stereo not drawn)	-15	i	-4	6	26*	53*	45*
CCOC(=O)[C@]12Cc3c(cc(OC)c(OC)c3OC)[C@H]1N(C1CCCCC1)C(=O)c1ccccc12	/	/	63*	/	39*	20	32*	Exocytosis CP01=6
COc1ccc(N2C(=O)NC(=O)/C(=C/c3cccc(OC(=O)c4cccs4)c3)C2=O)cc1Cl	-6	i	/	4	/	/	/
CCOC(=O)[C@]12Cc3ccc(C)cc3[C@H]1N(C1CCCCC1)C(=O)c1ccccc12	/	/	39	/	40*	30*	21*
c1ccc(CN2CCN(Cc3ccc4ccccc4c3)CC2)cc1	2	i	28	2	0	/	/
COC(=O)C1=C(C(=O)OC)SC2(S1)C(C(=O)OC)=C(C(=O)OC)Sc1c2ssc1=O	/	/	100*	/	91*	102*	112*
O=C1NC(=O)N(c2ccc3c(c2)OCO3)C(=O)/C1=C/c1ccsc1	4	i	-1	16	30*	66*	55*
CN1C(=O)/C(=C/C=C/c2ccco2)C(=O)NC1=S	3	i	0	13	26*	74*	49*
Cc1ccc(OCC(=O)N2CCN(C3CCC(c4ccccc4)CC3)CC2)cc1 (stereo not drawn)	-13	i	95*	-1	18	/	/	Exocytosis CP01=-2
O=C(OCc1ccccc1)N1CCC2CC1c1cc(N3Cc4ccccc4-n4nncc4C3)ccc12 (stereo not drawn)	/	/	-1	/	12	/	/
O=C1NC(=S)N(c2ccc(F)cc2)C(=O)/C1=C/c1ccco1	4	i	/	7	/	/	/
Nc1c(C(=O)NCc2ccco2)c2nc3ccccc3nc2n1CCN1CCCCC1	0	i	-1	12	24*	12	8
CCOC(=O)[C@]12Cc3cc(C)ccc3[C@H]1N(C1CCCCC1)C(=O)c1ccccc12	/	/	60*	/	48*	21	39*	Exocytosis CP01=9
O=C(CCc1ccc(O)cc1)N1C[C@H]2C[C@@H](C1)c1cccc(=O)n1C2	0	i	-3	-1	-2	/	/
Cc1oc2ccc(OC(=O)N(C)C)cc2c1C(=O)OC(C)C	-2	i	4	3	1	/	/
O=C1NC(=O)N(Cc2ccccc2)C(=O)/C1=C\C=C\c1ccco1	-1	i	14	30*	28*	97*	64*
